This note sets out measurements from the supplement of paper PMC6555819.

One assay deals with RARa:RXR (NR concentration 270 nM, RXRa partner concentration 90 nM). Kind of assay: PBM binding z-score (relative to random genomic background probes); higher = stronger binding; sequences stand for … in GC…GCGATTGACAGCGTAGAATGAAGG
Put shortly: (§1)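 Binding z-scores take random background probes as their reference. They come from custom Agilent 4×180K protein-binding microarrays incubated 1 h with ligand-free nuclear receptor dimers, with antibodies against each partner (one per run) detecting binding. Scanned fluorescence was regression-normalized.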
In turn, CATGCTAGGTCAATGGTCAGCTAAAGCAGCTCGC came in with a PBM binding z-score of 1.82.

Sequence TTACCAAGGTGAAGGTCGTTGACCCCTCTGTAGA displayed a PBM binding z-score of 5.73.

The sequence TTACCAGGGTGAGCTGAGGTCGTTGATCCAACTC returned a PBM binding z-score of 2.13.

For the sequence CCTACTGGGCCCTCAGGTCATTGATATCAACGTT, the PBM binding z-score is 1.64.

As for ACTAGCAGGCTAAGGGTCACTCAAGATTAGTCCG, the PBM binding z-score was found to be 4.56.

TCTTTTAGATCAGCAGGTTAAGAAAGCTGGCCAA showed a PBM binding z-score of 0.753.

The sequence AGAATGAGGTTATTAAGTTCAGGGAATTGCGGTC displayed a PBM binding z-score of 2.88.

As for CGGCCTAGGTCAGGGCCAGTATAGGAGGAACGTT, the PBM binding z-score stood at 0.858.

In the case of ACTATTAGTTGACTGAGGGCAACCGATACGACGC, the PBM binding z-score is 0.779.

Consider CATTACGGGTCACGAGGTTATAGCACGACGAGCG, for which the PBM binding z-score worked out at 6.52.

On to CTACCAAGGTGAACAAGGTCATTGATTACTATTC, for which the PBM binding z-score amounted to 4.44.

Take TCTGCTAGTTCAGTTGGTCAGCTAACGAGCTGCC: the PBM binding z-score was -0.244.

Take GCTAGTTGGTCAGTAAAAGGTCACAAACCGGTCG: the PBM binding z-score was determined as 5.58.

ATCGAGAGGTCGTGAGGTGAGTATACAGAAAGGC: the PBM binding z-score turned out to be 3.54.

As for CGTCCAAGGTCAAACGTCAGTGAAGAGATGACGG, the PBM binding z-score is 5.04.

Sequence ATTTCTAGGTAACCAAGTTCAGTGAATGCCGAAC returned a PBM binding z-score of 0.832.

Turning to CGTCAAAGTTCACGGTAACGTAACAGAAAGCAGC, the PBM binding z-score was found to be 4.67.

Consider TTACCAAGGTGAAAGGTCGTAGATGCACGCCTTG, for which the PBM binding z-score was found to be 5.82.

The sequence ATATCTAGGTAACCAAGTTCAGTGAATGCCGAAC came in with a PBM binding z-score of 0.933.

For ATCTCAAGGTAAAGTTCAGTGAAAGATCGATAGA, the PBM binding z-score was determined as 1.78.

Consider CCTACTGGGCCATCAGGGCATTGATATCAACGTT, for which the PBM binding z-score was -0.889.

For the sequence CCTATGAGTTGACCATAAGGGCAACCGAAGCTCG, the PBM binding z-score turned out to be 1.51.

As for TCTGCTAGGTGAGTTGGTCAGCTAACGAGCTGCC, the PBM binding z-score was -0.314.

Sequence GGAACGAGGGCAAAGTTGCTAGCATCTGTCGACG displayed a PBM binding z-score of 0.566.

For ATCGCTAGGTAAGACTCAGTTCAGTGAAGAACGC, the PBM binding z-score is -0.577.

The sequence ATCTCAAGGTAACAAGTTCAGTGAAAGAGAGGAC came in with a PBM binding z-score of 1.33.

In the case of CCTTACGGCTCACTGACAGGTTATAGCATTTGGA, the PBM binding z-score came out at 0.669.

On to TCTATTGGTTGAAGGGCAACCGACGAGTCCGTTT, for which the PBM binding z-score came out at 0.74.

In turn, TCTATTAGTTGAAGCGCAACCGACGAGTCCGTTT displayed a PBM binding z-score of 0.126.

In turn, CGCCCAAGGTCATAGGAGGTCAGTGAAGACAGAT displayed a PBM binding z-score of 5.06.

For the sequence ATATCTAGGTTAAGGGTCATTCAGGTTGGTTCGC, the PBM binding z-score worked out at 5.91.

The sequence CAAACTAGGTCACGAAAGGTCAAAGTAGAATGAC showed a PBM binding z-score of 7.51.

Sequence ACTATTAGTTGACTTAGGGCAACCGGTACGACGC gave a PBM binding z-score of 0.898.

CAAACTAGGTCAAAGTCAAAGTCGGTTTGTGCCA yielded a PBM binding z-score of 2.61.

CCTACTGGGCCATTCAGAGGTCATTTATCATATG came in with a PBM binding z-score of 4.44.

For the sequence TCATATAGGTAAATGCTAGGTTAAAGTCCGATCT, the PBM binding z-score amounted to 1.29.

Take TTACCAAGGTGAGGGTCGTTGATCCCTCTGTAGA: the PBM binding z-score is 1.36.

CCTAGCAGGCCAGGGTCAATCAAGCATTTCGCTT came in with a PBM binding z-score of 4.4.

With TCTCAAAGTTCAAAGGTAACGTAAGTATCCACAC, the PBM binding z-score turned out to be 6.13.

Sequence ATATGTAGGTTATCGGGTCATTTAGTTTGCGCAT showed a PBM binding z-score of 3.6.

The test system of another assay is RARa homodimer (NR concentration 270 nM). The description is as above. The procedure, abridged: as §1
Consider CATGCTAGGTCAATGGTCAGCTAAAGCAGCTCGC, for which the PBM binding z-score was -0.113.

For TTACCAAGGTGAAGGTCGTTGACCCCTCTGTAGA, the PBM binding z-score turned out to be 0.145.

With TTACCAGGGTGAGCTGAGGTCGTTGATCCAACTC, the PBM binding z-score is -0.657.

CCTACTGGGCCCTCAGGTCATTGATATCAACGTT returned a PBM binding z-score of 0.179.

ACTAGCAGGCTAAGGGTCACTCAAGATTAGTCCG: the PBM binding z-score is 0.291.

For TCTTTTAGATCAGCAGGTTAAGAAAGCTGGCCAA, the PBM binding z-score was determined as 0.437.

In turn, AGAATGAGGTTATTAAGTTCAGGGAATTGCGGTC returned a PBM binding z-score of 0.854.

On to CGGCCTAGGTCAGGGCCAGTATAGGAGGAACGTT, for which the PBM binding z-score is -0.476.

In turn, ACTATTAGTTGACTGAGGGCAACCGATACGACGC gave a PBM binding z-score of 0.713.

The sequence CATTACGGGTCACGAGGTTATAGCACGACGAGCG returned a PBM binding z-score of 1.04.

For the sequence CTACCAAGGTGAACAAGGTCATTGATTACTATTC, the PBM binding z-score worked out at 1.19.

As to TCTGCTAGTTCAGTTGGTCAGCTAACGAGCTGCC, the PBM binding z-score is -1.61.

GCTAGTTGGTCAGTAAAAGGTCACAAACCGGTCG registered a PBM binding z-score of 1.91.

For the sequence ATCGAGAGGTCGTGAGGTGAGTATACAGAAAGGC, the PBM binding z-score was found to be 0.567.

The sequence CGTCCAAGGTCAAACGTCAGTGAAGAGATGACGG came in with a PBM binding z-score of 0.465.

The sequence ATTTCTAGGTAACCAAGTTCAGTGAATGCCGAAC displayed a PBM binding z-score of 1.02.

Regarding CGTCAAAGTTCACGGTAACGTAACAGAAAGCAGC, the PBM binding z-score came out at 1.67.

As to TTACCAAGGTGAAAGGTCGTAGATGCACGCCTTG, the PBM binding z-score is -0.336.

In turn, ATATCTAGGTAACCAAGTTCAGTGAATGCCGAAC gave a PBM binding z-score of 0.953.

ATCTCAAGGTAAAGTTCAGTGAAAGATCGATAGA registered a PBM binding z-score of 1.65.

CCTACTGGGCCATCAGGGCATTGATATCAACGTT: the PBM binding z-score was -0.828.

Turning to CCTATGAGTTGACCATAAGGGCAACCGAAGCTCG, the PBM binding z-score is 0.579.

TCTGCTAGGTGAGTTGGTCAGCTAACGAGCTGCC: the PBM binding z-score is -1.28.

Take GGAACGAGGGCAAAGTTGCTAGCATCTGTCGACG: the PBM binding z-score is -1.12.

On to ATCGCTAGGTAAGACTCAGTTCAGTGAAGAACGC, for which the PBM binding z-score was -0.519.

As for ATCTCAAGGTAACAAGTTCAGTGAAAGAGAGGAC, the PBM binding z-score was found to be 1.14.

With CCTTACGGCTCACTGACAGGTTATAGCATTTGGA, the PBM binding z-score was determined as 0.331.

In the case of TCTATTGGTTGAAGGGCAACCGACGAGTCCGTTT, the PBM binding z-score worked out at 0.718.

Take TCTATTAGTTGAAGCGCAACCGACGAGTCCGTTT: the PBM binding z-score is 0.262.

In the case of CGCCCAAGGTCATAGGAGGTCAGTGAAGACAGAT, the PBM binding z-score was determined as 1.63.

Take ATATCTAGGTTAAGGGTCATTCAGGTTGGTTCGC: the PBM binding z-score was determined as 3.76.

CAAACTAGGTCACGAAAGGTCAAAGTAGAATGAC gave a PBM binding z-score of 4.51.

In turn, ACTATTAGTTGACTTAGGGCAACCGGTACGACGC had a PBM binding z-score of 0.577.

In the case of CAAACTAGGTCAAAGTCAAAGTCGGTTTGTGCCA, the PBM binding z-score is 0.68.

The sequence CCTACTGGGCCATTCAGAGGTCATTTATCATATG gave a PBM binding z-score of 0.704.

As to TCATATAGGTAAATGCTAGGTTAAAGTCCGATCT, the PBM binding z-score is 1.88.

Turning to TTACCAAGGTGAGGGTCGTTGATCCCTCTGTAGA, the PBM binding z-score was -0.812.

Consider CCTAGCAGGCCAGGGTCAATCAAGCATTTCGCTT, for which the PBM binding z-score is 0.17.

Sequence TCTCAAAGTTCAAAGGTAACGTAAGTATCCACAC returned a PBM binding z-score of 2.08.

Consider ATATGTAGGTTATCGGGTCATTTAGTTTGCGCAT, for which the PBM binding z-score was determined as 1.47.
